# In PubChem BioAssay AID588853 (National Center for Advancing Translational Sciences (NCATS), 2011):
# The source made the active and inactive calls.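 How the source made its calls: active means glucocerebrosidase seen by eye moving to lysosomes in immunostained patient skin cells after 5 µM compound; inconclusive means microscope result judged unclear; inactive means no movement seen.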
# Target: Lysosomal acid glucosylceramidase (Homo sapiens) (UniProt P04062)
# Assay: qHTS for Activators of Human Glucocerebrosidase as a Potential Chaperone Treatment of Gaucher Disease: Fibroblast Translocation
# Settings: Gaucher patient fibroblasts, GCase lysosomal translocation, immunofluorescence
# Text: Glucocerebrosidase (GCase) catalyzes the hydrolysis of beta-glucocerebroside to glucose and ceramide in lysosomes. Mutations in the glucocerebrosidase gene result in Gaucher disease, an autosomal recessive lysosomal storage disorder. Many of the mutations encountered in patients with Gaucher disease are missense alterations that may cause misfolding, decreased stability and/or mistrafficking of this lysosomal protein. […] However, the enhancement of enzyme activity by the chaperone action of an enzyme inhibitor must be balanced against the direct inhibition of the enzyme. An enzyme activator could also function as a chaperone by binding to the enzyme and helping to correct its misfolding and mistrafficking. Activators for GCase have not yet been identified, and they may have better therapeutic potential than inhibitors. Therefore the discovery and development of chemical activators may provide a new strategy for the chaperone therapy. The probe that has been identified was tested in a chaperone translocation experiment in human fibroblasts. This assay attempts to quantitate translocated glucocerebrosidase protein in patient-derived fibroblasts following extended compound incubation. The fibroblasts tested in this experiment were homozygous either for N370S glucocerebrosidase or wildtype GCase. NIH Chemical Genomics Center [NCGC] […]
# Chain of Lysosomal acid glucosylceramidase (Homo sapiens) (P04062 whole entry N409S): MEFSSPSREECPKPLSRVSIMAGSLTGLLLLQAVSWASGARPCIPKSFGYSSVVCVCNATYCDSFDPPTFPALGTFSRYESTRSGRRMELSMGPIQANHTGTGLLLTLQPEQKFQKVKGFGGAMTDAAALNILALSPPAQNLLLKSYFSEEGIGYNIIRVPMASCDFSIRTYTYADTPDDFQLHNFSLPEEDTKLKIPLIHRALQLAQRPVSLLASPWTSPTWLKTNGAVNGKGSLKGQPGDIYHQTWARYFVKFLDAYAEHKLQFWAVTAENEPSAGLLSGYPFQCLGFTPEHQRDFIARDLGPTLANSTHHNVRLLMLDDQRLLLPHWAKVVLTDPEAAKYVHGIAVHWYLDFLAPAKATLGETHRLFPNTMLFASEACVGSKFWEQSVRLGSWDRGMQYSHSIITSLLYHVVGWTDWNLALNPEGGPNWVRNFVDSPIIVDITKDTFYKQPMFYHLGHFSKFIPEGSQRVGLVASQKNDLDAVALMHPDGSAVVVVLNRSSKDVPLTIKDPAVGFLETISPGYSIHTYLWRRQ
row,Compound,outcome
1,C#Cc1ccc(NC(=O)c2cnn3c(C)cc(C)nc23)cc1,active; yes
2,CN(C(=O)CNC(=O)c1ccccc1OCC(=O)Nc1ccc(Br)cc1)c1ccccc1,active; yes
